Experiment [1] concerns the target Glutathione peroxidase 1 (Homo sapiens) (UniProt P07203). Put plainly: Primary qHTS Assay for Inhibitors of Recombinant Selenoprotein Glutathione Peroxidase 1 (GPX1) (AID 1845191). Also: nearly all actives have a fitted effect of over 65% in size. Also: potency is read from the fitted curve at half-maximal effect. Summed up:
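GR-coupled readout: NADPH consumption tracked by fluorescence, ex 340/em 450 nm, at t=0 and after 15 min at RT. Final mix 10 nM GPX1, 1 mM GSH, 0.5 mM CHP, 0.5 mM NADPH, 100 nM GR, 0.01% BSA, following 30 min enzyme–compound preincubation.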

Experiment [2] concerns the target Phospholipid hydroperoxide glutathione peroxidase GPX4 (Homo sapiens) (UniProt P36969). Nature of the experiment: Primary qHTS Assay for Inhibitors of Recombinant Selenoprotein Glutathione Peroxidase 4 (GPX4) (AID 1845192). Also: nearly all actives have a fitted effect of over 65% in size. Also: potency is read from the fitted curve at half-maximal effect. Summed up: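 Steps: GPX4 plus compound, 30 min RT; add GR/GSH/NADPH master mix; start with cumene hydroperoxide; read 340/450 nm fluorescence at 0 and 15 min. Finals were 200 nM GPX4, 1 mM GSH, 0.5 mM CHP, 0.5 mM NADPH, 100 nM GR.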

The target of experiment [3] is Luciferin 4-monooxygenase (Photinus pyralis) (UniProt P08659). Nature of the experiment: Primary firefly luciferase (FLuc) qHTS assay for identification of artifact compounds. (AID 1845220). Also: nearly all actives have a fitted effect of over 60% in size. A digest of the protocol:
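Titrated compounds were incubated 15 min at RT, protected from light, with luciferin and ATP at 10 uM; reaction started with 10 nM FLuc, luminescence imaged at 5 min, and concentration-response fitted by Hill equation.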
A general note: In qHTS, concentration-response curves come from the screen itself.

Experiment [4] is described as follows: Primary fluorescence-based thiol-reactive (MSTI) qHTS assay for identification of artifact compounds. (AID 1845221).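 Also: series mostly up to about 54 µM; thiol-reactive compounds lower the probe fluorescence signal; nearly all actives have a fitted effect of over 65% in size.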 A digest of the protocol:
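Compounds were incubated 1 h at room temperature in the dark with the MSTI probe (4 uM) in PBS pH 7.4, 2% DMSO. Signals were normalized between Acetyl-MSTI and MSTI.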

For experiment [5], the system named is Nanoluciferase (engineered Oplophorus gracilirostris luciferase). Put plainly: Primary Nanoluciferase (NLuc) qHTS assay for identification of artifact compounds. (AID 1845222). Also: potency is read from the fitted curve at half-maximal effect. A digest of the protocol: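 qHTS format, against NLuc in S16 cell-conditioned medium. Nano-Glo substrate 1:100 was added after 15 min at room temperature. Luminescence was taken after a further 5 min.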

Data on 29 molecules can be found in PubChem BioAssay (NCATS).

Inconclusive results are not listed. The source made the active and inactive calls. Calls follow the shape of the dose curve; as a rule, active = well fitted curve in the direction sought with a large enough effect; inconclusive = small, poorly fitted or top-dose-only effect, or another doubt; inactive = no such curve, though single readings can be large; an effect the other way counts as inactive or inconclusive.

Sequence of Glutathione peroxidase 1 (Homo sapiens) (P07203 whole entry, looked up): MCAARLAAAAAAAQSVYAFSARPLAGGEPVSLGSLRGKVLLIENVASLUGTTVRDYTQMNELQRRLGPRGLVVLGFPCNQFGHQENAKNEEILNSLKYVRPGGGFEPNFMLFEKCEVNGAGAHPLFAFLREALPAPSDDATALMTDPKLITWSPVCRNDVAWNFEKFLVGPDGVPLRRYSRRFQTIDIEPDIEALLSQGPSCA
Sequence of Phospholipid hydroperoxide glutathione peroxidase GPX4 (Homo sapiens) (P36969 whole entry, looked up): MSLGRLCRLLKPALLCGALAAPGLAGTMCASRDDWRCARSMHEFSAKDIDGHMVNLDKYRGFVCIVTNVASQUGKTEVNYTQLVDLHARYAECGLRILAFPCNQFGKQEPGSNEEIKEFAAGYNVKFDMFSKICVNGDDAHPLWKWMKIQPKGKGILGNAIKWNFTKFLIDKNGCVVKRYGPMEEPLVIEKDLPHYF

In the case of `O=C(NCc1ccccc1)c1ccc2c(=O)n(-c3cccc(C(F)(F)F)c3)c(=S)[nH]c2c1`, the Potency result in experiment [1], in experiment [2], in experiment [3], in experiment [4] and in experiment [5] was “inactive” throughout.

For `C=C(C(=O)O[C@H]1C/C(C)=C/CC/C(CO)=C/[C@H]2OC(=O)C(=C)[C@H]12)C(O)CO` (stereo partly drawn), the Potency entry in experiment [1], in experiment [2], in experiment [3], in experiment [4] and in experiment [5] was “inactive” each time.

As for `C/C=C(/C)C(=O)O[C@@H]1C[C@@H](OC(=O)CC(C)C)C2(C)C3C(=O)C=C(C)C2C3C1(C)C` (stereo partly drawn), the Potency result in experiment [1], in experiment [2], in experiment [3], in experiment [4] and in experiment [5] was “inactive” in each case.

For the molecule `C=C1C(=O)OC2/C=C(\C)CC/C=C(\C)CC(OC(C)=O)C12` (stereo not drawn), the Potency result in experiment [1], in experiment [2], in experiment [3], in experiment [4] and in experiment [5] was “inactive” in each case.

As for `C/C=C(\C)C(=O)O[C@H]1C=CC(=O)O[C@H]1/C=C/[C@@H](O)[C@H](C)O`, the Potency entry in experiment [1], in experiment [2], in experiment [3], in experiment [4] and in experiment [5] was “inactive” each time.

Take `C=C1CC[C@@H]2[C@](C)(CO)[C@H](O)CC[C@@]2(C)[C@@H]1C/C=C1/C(=O)OCC1OC(=O)/C(=C/CO)C(O)C[C@@H]1C(=C)CC[C@@H]2[C@](C)(CO)[C@H](O)CC[C@]21C` (stereo partly drawn): the Potency entry in experiment [1], in experiment [2], in experiment [3], in experiment [4] and in experiment [5] was “inactive” each time.

As to `COc1ccncc1C(=O)NC(=O)Nc1ccc(-c2ccccc2)c(C(F)(F)F)c1`, the Potency entry in experiment [1], in experiment [2], in experiment [3], in experiment [4] and in experiment [5] was “inactive” in each case.

For `C=C1C(=O)OC2/C=C(\COC(C)=O)CC/C=C(\C=O)CC(OC(=O)C(C)CC)C12` (stereo not drawn), the Potency entry in experiment [1], in experiment [2], in experiment [3], in experiment [4] and in experiment [5] was “inactive” in each case.

On to `Cc1ccc(-c2ncc[nH]2)cc1NC(=O)c1ccc(OCc2ccccn2)cc1`, for which the Potency result in experiment [1], in experiment [2], in experiment [3], in experiment [4] and in experiment [5] was “inactive” in each case.

`CCOC(=O)c1ccc(OCCC2CCN(c3ccc(C)nn3)CC2)cc1`: the Potency entry in experiment [1], in experiment [2], in experiment [3], in experiment [4] and in experiment [5] was “inactive” in each case.

Regarding `Cc1ccc(F)cc1S(=O)(=O)N[C@@H]1CCN(Cc2ccc(OC(C)C)cc2)C1`, the Potency entry in experiment [1], in experiment [2], in experiment [3], in experiment [4] and in experiment [5] was “inactive” each time.

Take `C=CC(=O)Nc1ccc(CN2C(=O)N(c3cc(OC)cc(OC)c3)Cc3cnc(Nc4ccc(N5CCN(C)CC5)cc4)nc32)cc1`: the Potency entry in experiment [1], in experiment [2], in experiment [3] and in experiment [5] was “inactive” each time.

`CC(C)(N)c1ncc(-c2ccc(OC(F)(F)F)cc2)[nH]1`: the Potency result in experiment [1], in experiment [2], in experiment [3], in experiment [4] and in experiment [5] was “inactive” each time.

Take `O=C(Nc1ccn(Cc2ccc(O)cc2C(F)(F)F)n1)c1c(F)cccc1F`: the Potency entry in experiment [1], in experiment [2], in experiment [3], in experiment [4] and in experiment [5] was “inactive” in each case.

With `O=C(O)CCc1nccc2c1[nH]c1ccccc12`, the Potency in experiment [1] is 25.5 µM (active); in experiment [2], 22.7 µM (active). For the same molecule, the Potency result in experiment [3] and in experiment [5] was “inactive” in each case.

Turning to `C=CC(=O)N1CCCN(c2cc(NCCC(=O)O)nc(-c3ccccn3)n2)CC1`, the Potency entry in experiment [1], in experiment [2], in experiment [3], in experiment [4] and in experiment [5] was “inactive” throughout.

For the molecule `C=C(C(=O)O)[C@@H]1CC=C(CCC(C)=O)[C@@H](C)CC1`, the Potency result in experiment [1], in experiment [2], in experiment [3] and in experiment [5] was “inactive” each time.

Turning to `C=C1CC[C@@H](O)[C@]2(C)CC[C@H]3C(=C)C(=O)O[C@@H]3[C@@H]12`, the Potency entry in experiment [1], in experiment [2], in experiment [3] and in experiment [5] was “inactive” throughout.

With `COc1cc2ncnc(Nc3ccc(O)c(Br)c3)c2cc1OC`, the Potency result in experiment [1], in experiment [2], in experiment [3] and in experiment [5] was “inactive” each time.

On to `CN1CCN(c2ccc(OC(F)(F)F)c(Nc3ncc4c(n3)-c3c(c(C(N)=O)nn3CCO)CC4)c2)CC1`, for which the Potency result in experiment [1], in experiment [2], in experiment [3] and in experiment [5] was “inactive” each time.

Consider `O=C(NCC1(c2nc(-c3ccccc3)cs2)CCOCC1)c1cccc(-c2noc(C(F)(F)F)n2)c1`, for which the Potency result in experiment [1], in experiment [2], in experiment [3] and in experiment [5] was “inactive” throughout.

Consider `C=CC1(C)CC(O)C(C(=C)C(=O)OC)C(O)C1C(=C)CO` (stereo not drawn), for which the Potency result in experiment [1], in experiment [2], in experiment [3], in experiment [4] and in experiment [5] was “inactive” in each case.

Take `O=C(NNc1nc2cc(F)ccc2n2cccc12)c1cnccn1`: the Potency entry in experiment [1], in experiment [2], in experiment [3] and in experiment [5] was “inactive” in each case.

Regarding `COC1CC/C=C(\C)C(=O)Nc2cc(O)cc(c2)CC(C)CC(OC)C(O)C(C)/C=C(\C)C1OC(N)=O` (stereo not drawn), the Potency result in experiment [1], in experiment [2], in experiment [3] and in experiment [5] was “inactive” throughout.

As to `COc1ccc(-c2ccccc2)cc1NS(=O)(=O)c1cc(Cl)cc(Cl)c1O`, the Potency result in experiment [1], in experiment [2] and in experiment [3] was “inactive” throughout. Besides, the Potency in experiment [5] is 7.38 µM (active).

Regarding `N#Cc1ccc(COc2ccc(-c3cccc4nc(NC(=O)C5CC5)nn34)cc2)cn1`, the Potency result in experiment [1], in experiment [2], in experiment [3], in experiment [4] and in experiment [5] was “inactive” in each case.

For the molecule `CC(O)C(C)n1ncn(-c2ccc(N3CCN(c4ccc(OCC5COC(Cn6cncn6)(c6ccc(Cl)cc6Cl)O5)cc4)CC3)cc2)c1=O` (stereo not drawn), the Potency entry in experiment [1], in experiment [2], in experiment [3] and in experiment [5] was “inactive” each time.

For `C=C1C(=O)O[C@@H]2/C=C(\CO)CC/C=C(/C=O)C[C@@H](O)[C@@H]12`, the Potency entry in experiment [1], in experiment [2], in experiment [3] and in experiment [5] was “inactive” each time.

Regarding `COc1cc(/C=C2\CCCN([C@@H](C)c3ccc(F)cc3)C2=O)ccc1-n1cnc(C)c1`, the Potency result in experiment [1], in experiment [2], in experiment [3], in experiment [4] and in experiment [5] was “inactive” in each case.
